# According to PubChem BioAssay (EPA / NIEHS):
# Several values for one entry are separate records, joined by “and”; a condition that tells them apart may be missing. Equal entries are not always repeated. Activity calls are given as the source filed them. How the source made its calls: active means hit-call score of the fitted dose curve at least 0.9, where 1 is the maximum; inactive means score below 0.9.
# Read-out: Cellular tumor antigen p53 (Homo sapiens) (UniProt P04637)
# Assay: LTEA_HepaRG_TP53: Life Technologies and Expression Analysis (LTEA) Assay for Tumor Protein P53 (TP53) using HepaRG (AID 2283537)
# Details: mRNA level, 48 h; actives raise or lower the signal
# Procedure: LTEA_HepaRG is a cell based, multiplexed-readout assay that uses HepaRG, a human liver cell line, with measurements taken at 48 hours after chemical dosing on a 96-well plate.LTEA_HepaRG_TP53 is one of 102 assay component(s) measured in the LTEA HepaRG cell culture assay. It is a marker of Oxidative Stress.Data from the assay component LTEA_HepaRG_TP53 was analyzed into 1 endpoint. This assay endpoint, LTEA_HepaRG_TP53, was analyzed with bidirectional fitting relative to DMSO as the negative control and baseline of activity. Using a type of inducible reporter, measures of mRNA induction for gain or loss-of-signal activity can be used to understand regulation of transcription factor activity. To generalize the intended target to other relatable targets, this assay endpoint is annotated to the dna binding intended target family, where the subfamily is tumor suppressor.
# A total of 1060 chemcials from the ToxCast library were tested in eight-point concentration-response experiments. Cell culture and cytotoxicity assays were conducted at Thermo Fisher Scientific's Custom Services facility (Madison, WI). A single lot of human HepaRG cells (Thermo Fisher Scientific, Frederick, MD) was used for the cell culture experiments. 96-well format collagen type I coated plates of human HepaRG cells were prepared using established methods. Briefly, cryopreserved HepaRG cells were thawed, plated at a density of approximately 100,000 cells/well in HepaRG Thaw, Plate, and General Purpose media (HPRG770, Thermo Fisher Scientific), and incubated for 48 hours. 0.5% DMSO was selected as vehicle control to balance the requisite need of DMSO in HepaRG cultures to maintain differentiation (for example, baseline metabolism, proportions of hepatocytes vs. cholangiocytes), while enabling further hepatic receptor pathway activation (for example, PXR and CAR) in response to chemical exposure. 48 hours after plating, the culture medium was replaced with HepaRG Serum-Free Incudtion Media. Cells were exposed to each test chemical in duplicate and maintained in CO2 incubators for another 48 hours. Chemical plates were thawed to room temperature and 200x concentrations of treatment groups were prepared. 8-point conentration-reponse curves were made with the highest exposure at 100 uM, followed by half-log dilutions, all in 0.5% DMSO. Each test plate contained variouse controls, induction positive controls (1mM phenobarbital), cytotoxicity positive controls ([…] aflatoxin B1), vehicle controls (0.5% DMSO), and total lysis controls (0.5% DMSO). Cell morphology images were taken using an Essen IncuCyte FLR automated microscope, with six 96-well plates imaged in about 24 minutes. Images were captured and exported and JPEG files. Spent culture media was transfered to black-well plates for the LDH assay, and remaining media was sorted at -80 C for later use. Cells were treated with RLT buffer and frozen until shipped for gene expression analysis. Total RNA was isolated from the cell suspension in 75 uL of Buffer RLT (Qiagen, Germantown, MD 20874) by Quintiles/Expression Analysis (Durham, NC) using a custom isolation procedure. Total RNA from each plate well was transferred to a preamplification plate. Fluidigm's 96.96 Dynamic ArrayTM (Fluidigm, Amsterdam, the Netherlands) technology was used for gene expression analyses by quantitative reverse transcription polymerase chain reaction (qRT-PCR, performed by Quintiles/Expression Analysis, Durham, NC)89. Standard TaqManTM Assays (Applied Biosystems/ThermoFisher Scientific, Foster City, CA) were used to assess the expression of 93 genes selected based on their selectivity and sensitivity to important hepatic receptors known to be modulated by environmental chemicals; importance in human hepatocyte functionality; and hepatotoxicity. […]
# Chain of Cellular tumor antigen p53 (Homo sapiens) (P04637 whole entry, looked up): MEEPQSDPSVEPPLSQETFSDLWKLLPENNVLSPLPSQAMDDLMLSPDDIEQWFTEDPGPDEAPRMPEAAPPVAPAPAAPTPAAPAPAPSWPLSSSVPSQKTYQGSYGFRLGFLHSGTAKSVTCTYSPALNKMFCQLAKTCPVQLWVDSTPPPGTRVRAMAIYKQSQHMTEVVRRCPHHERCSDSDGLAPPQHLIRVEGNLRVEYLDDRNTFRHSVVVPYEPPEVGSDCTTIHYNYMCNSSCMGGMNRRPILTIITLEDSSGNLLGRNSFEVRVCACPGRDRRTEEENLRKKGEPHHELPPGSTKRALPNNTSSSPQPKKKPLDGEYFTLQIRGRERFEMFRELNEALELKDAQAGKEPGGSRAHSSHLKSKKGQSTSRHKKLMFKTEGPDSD
SMILES,AC50,outcome
CCCC1COC(Cn2cncn2)(c2ccc(Cl)cc2Cl)O1 (stereo not given),34.3 µM (active),–
CCCCNC(=O)OCC#CI,–,inactive
CN(C)C(=S)SSC(=S)N(C)C,–,inactive
Cc1c(F)c(F)c(COC(=O)C2C(/C=C(\Cl)C(F)(F)F)C2(C)C)c(F)c1F (stereo not given),–,inactive
CC(C)C1(C)N=C(c2nc3ccccc3cc2C(=O)O)NC1=O (stereo not given),–,inactive
Cc1cc(Cl)ccc1OCC(=O)O,–,inactive
CC(C)Oc1cc(-n2nc(C(C)(C)C)oc2=O)c(Cl)cc1Cl,86.3 µM (active),–
C#CCOS(=O)OC1CCCCC1Oc1ccc(C(C)(C)C)cc1 (stereo not given),58.4 µM (active),–
COc1cnc(OC)n2nc(NS(=O)(=O)c3c(OCC(F)F)cccc3C(F)(F)F)nc12,–,inactive
CCOc1cc(Oc2ccc(C(F)(F)F)cc2Cl)ccc1[N+](=O)[O-],14 µM (active),–
Oc1ccccc1-c1ccccc1,–,inactive
COC(=O)c1ccccc1C(=O)OC,–,inactive
COP(N)(=O)SC (stereo not given),–,inactive
CCCCOC(=O)c1ccccc1C(=O)OCCCC,–,inactive
CCCCNC(=O)n1c(NC(=O)OC)nc2ccccc21,–,inactive
O=C(O)c1nc(Cl)ccc1Cl,–,inactive
N#CC(CCc1ccc(Cl)cc1)(Cn1cncn1)c1ccccc1 (stereo not given),75.5 µM (active),–
COC(=O)C=C(C)OP(=O)(OC)OC,–,inactive
CCON=C(CC)C1=C(O)CC(c2c(C)cc(C)cc2C)CC1=O (stereo not given),–,inactive
O=C(Nc1ccccc1)Nc1ccnc(Cl)c1,74 µM (active),–

SMILES,AC50,outcome
COc1ccc(C(c2ccc(OC)cc2)C(Cl)(Cl)Cl)cc1,66.7 µM (active),–
COC(=O)N(OC)c1ccccc1COc1ccn(-c2ccc(Cl)cc2)n1,78.5 µM (active),–
COP(=S)(OC)Oc1nc(Cl)c(Cl)cc1Cl,–,inactive
CO/C=C(/C(=O)OC)c1ccccc1Oc1cc(Oc2ccccc2C#N)ncn1,84.8 µM (active) and 83.1 µM (active) and 83 µM (active),–
OC(c1ccc(Cl)cc1)(c1cncnc1)c1ccccc1Cl (stereo not given),70.7 µM (active),–
CON(C)C(=O)Nc1ccc(Cl)c(Cl)c1,69.8 µM (active),–
N#Cc1nn(-c2c(Cl)cc(C(F)(F)F)cc2Cl)c(N)c1S(=O)C(F)(F)F (stereo not given),32 µM (active),–
N#Cc1cc(Br)c(O)c(Br)c1,10.4 µM (active),–
CCCCC(CC)COC(=O)c1ccccc1C(=O)OCC(CC)CCCC (stereo not given),–,inactive
Fc1ccc(Oc2ccnc3cc(Cl)cc(Cl)c23)cc1,–,inactive
COc1nc(NC(C)C)nc(NC(C)C)n1,–,inactive
CNC(=O)ON=CC(C)(C)SC,–,inactive
CCOC(=O)CC(SP(=S)(OC)OC)C(=O)OCC (stereo not given),–,inactive
Cc1ccc(-c2c(Cl)nc(C#N)n2S(=O)(=O)N(C)C)cc1,–,inactive
C=CCC1=C(C)C(OC(=O)C2C(C=C(C)C)C2(C)C)CC1=O (stereo not given),–,inactive
CC1COC(Cn2cncn2)(c2ccc(Oc3ccc(Cl)cc3)cc2Cl)O1 (stereo not given),11.6 µM (active),–
CCOP(=S)(OCC)SCn1c(=O)oc2cc(Cl)ccc21,–,inactive
CS/C(C)=N/OC(=O)N(C)SN(C)C(=O)O/N=C(\C)SC,–,inactive
CC(C)(C)c1ccc(CSc2cnn(C(C)(C)C)c(=O)c2Cl)cc1,2.82 µM (active),–
O=C(O)COc1nc(Cl)c(Cl)cc1Cl,–,inactive
